Reference: PubChem BioAssay (NCI)
This is part of a sample that, as a whole, favours compounds with a hit. Of some 79,000 tested, about 15% had one in any assay. Unmarked numbers belong to inactive results. The source made the active and inactive calls. No stated cut-off is given here; in the data, active means growth inhibition above about 70%; inactive means the rest.

Key:
[1] = NCI Yeast Anticancer Drug Screen. Data for the rad50 strain (AID 155);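 further: 0% = growth of vehicle-only cultures of the same strain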; conditions: S. cerevisiae rad50 strain growth inhibition; at 50.0 µM; active compounds read high
Procedure, shortened: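 Genetically altered yeast (DNA repair pathway); compound treatment; growth inhibition vs vehicle ctrl.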

[2] = NCI Yeast Anticancer Drug Screen. Data for the mec2-1 strain (AID 157); conditions: S. cerevisiae mec2-1 strain, at 50.0 µM, active compounds read high
Procedure, shortened: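 Each compound was tested on mec2-1 yeast, a strain altered in DNA damage repair or cell cycle control. Growth inhibition is reported relative to vehicle.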

[3] = NCI Yeast Anticancer Drug Screen. Data for the sgs1 mgt1 strain (AID 161);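 further: 0% = growth of cultures given vehicle only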; conditions: S. cerevisiae sgs1 mgt1 strain, at 50.0 µM, active compounds read high
Procedure, shortened: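 Inhibition of yeast growth, normalised to vehicle-treated controls, is reported for a strain bearing genetic alterations in DNA damage repair.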

[4] = NCI Yeast Anticancer Drug Screen. Data for the cln2 rad14 strain (AID 165);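 further: 0% = growth equal to vehicle treated cultures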; conditions: S. cerevisiae cln2 rad14 strain, at 50.0 µM, active compounds read high
Procedure, shortened: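 Test compounds were added to cln2 rad14 yeast cultures; inhibition of growth was then determined by comparison with vehicle treatment.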

[5] = NCI Yeast Anticancer Drug Screen. Data for the bub3 strain (AID 167); conditions: S. cerevisiae bub3 mutant strain, at 50.0 µM, active compounds read high
Procedure, shortened: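 Yeast carrying a defined mutation is treated with each compound, and growth is compared with that of vehicle-exposed cells to give inhibition.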

[6] = NCI Yeast Anticancer Drug Screen. Data for the mlh1 rad18 strain (AID 175); conditions: S. cerevisiae mlh1 rad18 strain growth inhibition; at 50.0 µM; active compounds read high
Procedure, shortened: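 Inhibition values reflect reduced growth of mutant yeast versus vehicle-treated controls following compound exposure; the mutations affect DNA damage repair.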

| SMILES | growth inhibition [1] | growth inhibition [2] | growth inhibition [3] | growth inhibition [4] | growth inhibition [5] | growth inhibition [6] |
| --- | --- | --- | --- | --- | --- | --- |
| c1ccc(-c2ccccc2NC2=NCCO2)cc1 | 6.55% | -2.8% | 2.2% | -25.1% | 11.4% | 5.7% |
| CCON=C(c1ccc(Cl)cc1)c1ccc(Cl)cc1 | 2.45% | -21.6% | 12.7% | 16.8% | 26.1% | 1.4% |
| CCOC(=O)C1=C(c2ccccc2)OC(N)=C(C#N)C1c1ccccc1 (stereo not given) | -16.9% | -8.4% | -17.6% | 7.6% | 25.3% | -4.85% |
| CCCCCCC1(/C=C/c2ccc(Cl)cc2Cl)OCCCO1 | 3.3% | 9.1% | -5.45% | -2.75% | 11.8% | 3.65% |
| Cc1cc(C)nc(NS(=O)(=O)c2ccc(NC(=O)c3cccc4c(Nc5ccc(S(=O)(=O)N=C(N)N)cc5)c5ccccc5nc34)cc2)n1 | 0.75% | 14.7% | -10.5% | 37.5% | 26.1% | 15.9% |
| CN1CCN(CC(=O)N2c3ccccc3Sc3cc4ccccc4cc32)CC1 | 2.3% | -3.3% | -30% | -1.95% | -13.7% | 28.6% |
| COC(=O)C(CCc1ccc([N+](=O)[O-])cc1)(CCc1ccc([N+](=O)[O-])cc1)C(=O)OC | 19.2% | 3.25% | 4.15% | -17.9% | 24.2% | 34.9% |
| CC(=O)OCC1OC(n2cc(C)c(=O)[nH]c2=O)C(NC(=O)C(Cl)(Cl)Cl)C(OC(C)=O)C1OC(C)=O (stereo not given) | 6.3% | -4.6% | 2.75% | 0% | 0% | 2.3% |
| CC(C)C1CCC2(C)C(CCC3C(C)(CO)CCCC32O)C1 (stereo not given) | -17.2% | -6.85% | 19.5% | 1.45% | 22.1% | 10% |
| OCCCN1CCCCC1 | -2.7% | -13.6% | 1.05% | 15.8% | -1% | 3.95% |
| CCOc1ccc(-c2nnc(Nc3ccc(S(=O)(=O)N4CCCCC4)cc3)s2)cc1 | 10.3% | 9.6% | 13.7% | -38% | -2.15% | 16.7% |
| COC(=O)C1(C(C(=O)c2ccccc2)c2ccccc2)NC(=S)NC(=O)C1C#N (stereo not given) | -14.4% | 10.2% | -19.9% | 6.25% | -15.4% | -9.7% |
| CS(=O)(=O)OC1COCC1OS(C)(=O)=O (stereo not given) | 8% | 6.15% | 9.05% | -0.8% | -5.3% | -6.1% |
| Nc1nc2c(nc(OCc3ccccc3)n2C2OC(CO)C(O)C2O)c(=O)[nH]1 (stereo not given) | 23.5% | 10.8% | 2.65% | 8.95% | 0.5% | 16.1% |
| NC(=O)c1ncn(C2OC(CO)C(O)C2O)c1C(N)=O (stereo not given) | -7.6% | -24.8% | -12.5% | -4.9% | -0.3% | -24.6% |
| COc1ccc(CSC(=S)Nc2cc(C)c(C)cc2Br)cc1 | 96.3% (active) | 97.5% (active) | 97.7% (active) | 97.6% (active) | 96.8% (active) | 96.8% (active) |
| CCn1c(O)c(C=Nc2ccccc2)s/c1=N/Nc1nc(C)c(C(C)=O)s1 | 24.6% | 5.25% | 17.2% | 16.1% | 42.9% | 21.2% |
| CC/C(=N/N(C)C)C(=O)O | -29.4% | -3.9% | -5.3% | -10.6% | -17.1% | -16.3% |
| c1ccc(N=C2N=c3ccccc3=C2c2c(Nc3ccccc3)[nH]c3ccccc23)cc1 | 20.4% | 5.5% | -4.35% | -27.1% | -4.7% | 17.6% |
| O=C1OI(OI2OC(=O)c3ccccc32)c2ccccc21 (tested in a mixture with another compound) | 11.7% | -9.6% | -19.1% | -9.85% | 17.9% | 9.45% |

| SMILES | growth inhibition [1] | growth inhibition [2] | growth inhibition [3] | growth inhibition [4] | growth inhibition [5] | growth inhibition [6] |
| --- | --- | --- | --- | --- | --- | --- |
| CSCCC(NCCC#N)C(=O)O (stereo not given) | -7.05% | 19.4% | 8.45% | -12.9% | -27.9% | 2.85% |
| O=C1CCCC(=O)C1=Cc1c[nH]c2ccccc12 | 4.3% | 2% | -4.35% | -43% | -16.1% | 15.1% |
| Nc1ccn(CCOC(=O)c2ccccc2)c(=O)n1 | -2% | -28% | -14.7% | -6.05% | 31.2% | 15.5% |
| C=CCc1oc(C)nc1CCCC | 0.2% | -0.1% | 16.7% | 27.4% | 5.85% | 23.3% |
| O/N=C/C(=Nc1ccc2ccccc2c1)NO | 41% | 3.25% | -4.5% | -18.2% | -8.45% | 23.5% |
| CCCCCCC(C(=O)O)C(=O)O | -20.8% | -15.4% | 23.6% | 13.2% | 1.15% | -5.6% |
| CCc1cccc(CC)c1NC(=O)c1ccccc1Cl | 7.9% | 24.6% | 31.3% | 0.8% | 26.1% | 26.8% |
| CNC(=O)c1n[nH]c(=S)[nH]c1=O | -7.4% | -4.9% | 0.8% | -52.8% | -6.7% | -7.5% |
| O=C(O)/C=C/C=C/c1ccc(Cl)cc1 | 7.25% | 23.4% | 4.3% | -14% | 10.4% | -1.95% |
| Cc1cc(C)n(-c2nnc(-n3nc(C)cc3C)c3ccccc23)n1 | -12.4% | -1.75% | -21.6% | -5.45% | -5.5% | -3.9% |
| Nc1nc2ncn(CC(O)COC(=O)c3ccccc3)c2c(=O)[nH]1 (stereo not given) | 23.8% | -8.85% | 27.3% | 28.3% | 27.4% | 39.2% |
| C/C=C/C(=O)OCCC[N+](C)(C)C | 8.8% | 12.3% | 2.8% | -0.95% | 13.9% | -23.8% |
| CC(O)c1ccc(C(O)/C(=N\NC(=O)c2ccncc2)c2nc3ccc([N+](=O)[O-])cc3[nH]c2=O)cc1 (stereo not given) | -5.95% | -10.2% | 15.2% | -60.7% | -5.1% | -2.25% |
| CCN(CC)CCCNc1cc(O)cc2cccnc12 | -1.5% | 5% | 26.6% | 2.6% | 2.3% | -0.35% |
| O=[N+]([O-])c1ccc2cccc3c2c1CC3 | 24.4% | 18.1% | 1.85% | -19.4% | 8.95% | 22.6% |
| COCCCCCOC | 5.55% | -14.8% | -3.4% | 6.6% | 12.3% | 1.55% |
| Cc1ccc2nc(-c3ccc(Cl)cc3Cl)oc(=O)c2c1 | -9.35% | 3.8% | 20.4% | -12.8% | 20.6% | -7.15% |
| Cc1cccc(C)c1NC(=O)Nc1cccc(C#N)c1 | -0.3% | -10.8% | 7.35% | 15.3% | -0.55% | 17.4% |
| COc1ccc(-n2cnc3c(cnn3C3OC(CO)C(O)C3O)c2=O)cc1 (stereo not given) | 8.7% | 2.95% | 8.45% | 23.3% | -4.25% | 3.3% |
| Cc1cc(C)c2cccc-2c(C)c1 | -11.8% | -11.3% | -12.3% | -6.15% | -4.9% | -9.95% |
